Measurements from PubChem BioAssay.

These compounds were tested on Fibrinogen (Alexa647-labelled) (assay: fibrinogen binders on compound microarrays, profiling panel, artefact control for SMM control-protein annotation, biochemical, small-molecule microarray, 635/667 nm fluorescence (AID 1131;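 also: z-score merges 667 nm fluorescence with per-spot signal-to-noise over triplicate slides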)). Conditions: fibrinogen-A647 binding fluorescence, higher = more signal.
`[N-]=[N+]=NCc1ccccc1[C@H]1OC(c2ccc(OCCCO)cc2)=N[C@@]1(Cc1ccccc1)C(=O)N1CCOCC1` showed a composite z-score of 0.992.
Compound `C=CCOC(=O)[C@H]1[C@@H]2C(=O)O[C@@H](c3ccccc3)[C@@H](c3ccccc3)N2[C@@H](c2ccc(OCCOC(=O)[C@@H]3C[C@@H]4C(=O)N[C@@H](CC(C)C)C(=O)N4[C@@H]3c3ccc(O)cc3)cc2)[C@]12C(=O)Nc1ccc(I)cc12` has a composite z-score of 0.761.
`COCCOC(=O)N1C(=O)[C@@]2(c3cc(C#CCC(C(=O)OC)C(=O)OC)ccc31)[C@H](C(=O)N1CCc3cc(OC)c(OC)cc3C1)[C@H]1C(=O)O[C@H](c3ccccc3)[C@H](c3ccccc3)N1[C@@H]2c1ccc(O)cc1` gave a composite z-score of 0.787.
Work on `O=C1c2ccccc2[C@@]2(Cc3ccccc3N(Cc3ccccc3)C2=O)[C@H](c2ccc(CO)cc2)N1Cc1ccccc1` yielded a composite z-score of -0.936.
`CN(C)CCCC[C@@H]1NC(=O)[C@@H]2C[C@H](C(=O)NCCCCCCNC(=O)CS)[C@H](c3cccc(OCCO)c3)N2C1=O` showed a composite z-score of -1.07.
Compound `CCCC[C@H]1OB(O)C[C@H]2C1=C(COC)C[C@H]1C(=O)C=CC(=O)[C@H]12` has a composite z-score of 0.287.
In the case of `C=C(/C(=C/C[C@@H](OC(C)=O)c1ccccc1OCCO)c1cc(C(=O)OC)ccc1OC)C(C)C`, the composite z-score is reported as -0.0872.
Work on `C=C(CCCC)/C(=C/C[C@H](OC(C)=O)c1cccc(OCCO)c1)c1cc(C(=O)OC)ccc1OC` yielded a composite z-score of 0.33.
`CN(C)CCCC[C@@H]1NC(=O)[C@@H]2C[C@H](C(=O)NCc3ccc(F)cc3)[C@H](c3ccc(O)cc3)N2C1=O` showed a composite z-score of 0.348.
`C=CCNC(=O)[C@@H]1[C@H]2C(=O)O[C@H](c3ccccc3)[C@H](c3ccccc3)N2[C@H](c2ccccc2OCCO)[C@@]12C(=O)N(C(=O)OCCOC)c1ccc(C#CCCO)cc12` was tested, and the composite z-score was 0.414.
For `C=CCC(OC(C)=O)[C@@H]1[C@@H](N(Cc2cc3ccccc3o2)C(=O)c2ccc(-c3ccccc3)cc2)c2cc(OCCCO)ccc2N1C(=O)c1ccc2ccccc2n1` (stereo not given in full), the composite z-score was -0.858.
In the case of `COc1ccc(C#Cc2ccc3c(c2)[C@]2(C(=O)N3)[C@H](C(=O)Nc3nc4ccccc4s3)[C@H]3C(=O)O[C@H](c4ccccc4)[C@H](c4ccccc4)N3[C@@H]2c2ccc(OCCO)cc2)cc1`, the composite z-score is reported as 0.731.
Work on `C=CCC(OC(C)=O)[C@@H]1[C@@H](N(Cc2cc3ccccc3o2)C(=O)Cc2ccc(OC)cc2)c2cc(OCCCO)ccc2N1C(=O)Cc1ccc(OC)cc1` (stereo not given in full) yielded a composite z-score of 0.712.
`COCCOC(=O)N1C(=O)[C@@]2(c3cc(C#CC4(O)CCCCCC4)ccc31)[C@H](C(=O)NC[C@H](O)c1ccccc1)[C@H]1C(=O)O[C@H](c3ccccc3)[C@H](c3ccccc3)N1[C@@H]2c1ccc(O)cc1` was tested, and the composite z-score was 0.721.
For `Cc1c(NC(=O)/C(C#N)=C/c2ccc(Cl)cc2)c(=O)n(-c2ccccc2)n1C`, the composite z-score was 1.03.
With `CCCC=C(CCC)[C@@H](NS(=O)(=O)c1ccc(Cl)cc1)c1ccccc1` the composite z-score was 0.522.
`CN(C)CCCNC(=O)[C@@]1(Cc2ccccc2I)c2ccccc2C(=O)N(Cc2ccccc2)[C@H]1c1ccc(CO)cc1` was tested, and the composite z-score was 0.512.
With `CCOC(=O)C[C@H]1[C@H](OC(=O)c2ccc(-c3ccccc3)cc2)[C@@H](NC(=O)c2ccc3ccccc3c2)c2cc(OCCCO)ccc2N1C(=O)c1ccccc1` the composite z-score was 0.118.
`C=C(CCCC)C(=O)CC[C@H](OC(=O)c1cccnc1)c1ccc(CO)o1` was tested, and the composite z-score was 0.664.
Work on `COc1ccc(C#Cc2ccc3c(c2)[C@]2(C(=O)N3)[C@H](c3ccc(OCCO)cc3)N3[C@H](c4ccccc4)[C@H](c4ccccc4)OC(=O)[C@H]3[C@@H]2C(=O)O)cc1` yielded a composite z-score of 0.771.
Work on `COC(=O)[C@@]1(Cc2ccc(F)cc2)[C@H]2c3cc(C(=O)N(C)C)n(CCN4CCOCC4)c3C[C@H]2CN1C(=O)c1ccccc1` yielded a composite z-score of 0.32.
In the case of `CCCC[C@@H]1C[C@H]1[C@@H](NC(=O)c1ccc(C(F)(F)F)cc1)c1ccc(C(=O)OC)cc1`, the composite z-score is reported as 0.366.
`COC(=O)[C@@]1(Cc2ccccc2)[C@@H]2[C@@H](CC(=O)[C@H]2CC(=O)C(=O)N(C)C)CN1C(=O)c1ccccc1` was tested, and the composite z-score was 0.601.
Compound `COC(=O)[C@@]1(Cc2ccc(OC)cc2)[C@H]2c3cc(C(=O)N4CCCC4)n(CCc4ccc(OC)c(Br)c4)c3C[C@H]2CN1C(=O)c1ccccc1` has a composite z-score of 0.406.
Work on `O=C1NC(=O)C2C1C=CC(C(O)c1cccc(O)c1)N2Nc1ccc(Cl)cc1Cl` (stereo not given) yielded a composite z-score of -0.348.
For `C=C(COC)C(=O)CC[C@@H](OC(C)=O)c1ccc(OCCO)cc1`, the composite z-score was -0.467.

These compounds were tested against Follistatin (Homo sapiens) (UniProt P19883) (assay: follistatin binders on small-molecule microarrays, primary screen, biochemical, small-molecule microarray, 635/667 nm fluorescence (AID 1132)). Conditions: FST binding, 635 nm fluorescence, higher = more signal.
Follistatin (Homo sapiens), sequence (P19883 whole entry, looked up): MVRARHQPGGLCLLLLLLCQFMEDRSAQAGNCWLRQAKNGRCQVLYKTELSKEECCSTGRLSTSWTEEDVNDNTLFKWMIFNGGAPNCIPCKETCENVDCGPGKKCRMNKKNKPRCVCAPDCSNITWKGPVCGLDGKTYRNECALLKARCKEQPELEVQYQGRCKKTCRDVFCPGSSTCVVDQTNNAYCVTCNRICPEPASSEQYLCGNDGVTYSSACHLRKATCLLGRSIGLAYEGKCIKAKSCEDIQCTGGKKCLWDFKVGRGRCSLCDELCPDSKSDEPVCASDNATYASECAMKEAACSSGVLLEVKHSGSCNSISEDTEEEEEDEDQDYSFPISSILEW
`CCCCN1CC=CC23O[C@@H]4C=CCOC(=O)[C@@H]4[C@H]2C(=O)N(CCO)[C@@H]3C1=O` (stereo not given in full) gave a composite z-score of -1.06.
With `C=CC[C@@]12N=C(c3ccc(OCCCO)cc3)O[C@@H]1c1ccccc1N(Cc1ccccc1)C2=O` the composite z-score was 1.55.
For `COCCOC(=O)N1C(=O)[C@@]2(c3cc(C#CCC(C(=O)OC)C(=O)OC)ccc31)[C@H](C(N)=O)[C@H]1C(=O)O[C@H](c3ccccc3)[C@H](c3ccccc3)N1[C@@H]2c1ccc(OCCO)cc1`, the composite z-score was 1.25.
`CCOC(=O)C1=C(C(=O)OCC)N(S(=O)(=O)CC[Si](C)(C)C)[C@H](c2ccccc2)CC1` was tested, and the composite z-score was 0.761.
`COC(=O)C1=CC(CCCO)=CC(c2ccc(CN3CCCC3)cc2)N(Cc2sc3ccccc3c2Cl)C=C1C(=O)OC` (stereo not given) gave a composite z-score of 0.59.
For `C=CCNC(=O)[C@@H]1[C@H]2C(=O)O[C@H](c3ccccc3)[C@H](c3ccccc3)N2[C@H](c2ccc(O)cc2)[C@@]12C(=O)Nc1ccc(C#CC3(O)CCCCCC3)cc12`, the composite z-score was 0.726.
For `NC(=O)NCC#Cc1ccc2c(c1)[C@]1(C(=O)N2)[C@H](C(=O)Nc2nc3ccccc3s2)[C@H]2C(=O)O[C@H](c3ccccc3)[C@H](c3ccccc3)N2[C@@H]1c1ccc(OCCO)cc1`, the composite z-score was 1.37.
For `COCCOC(=O)N1C(=O)[C@@]2(c3cc(C#CC4(O)CCCCCC4)ccc31)[C@H](c1ccccc1OCCO)N1[C@H](c3ccccc3)[C@H](c3ccccc3)OC(=O)[C@H]1[C@@H]2C(=O)N1CCCCCCC1`, the composite z-score was 1.45.
`COCCOC(=O)N1C(=O)[C@@]2(c3cc(C#CCCO)ccc31)[C@H](C(=O)N1CCc3cc(OC)c(OC)cc3C1)[C@H]1C(=O)O[C@H](c3ccccc3)[C@H](c3ccccc3)N1[C@@H]2c1ccccc1OCCO` showed a composite z-score of 1.41.
In the case of `[N-]=[N+]=NCc1ccccc1[C@H]1OC(c2ccc(OCCCO)cc2)=N[C@@]1(Cc1ccccc1)C(=O)N1CCOCC1`, the composite z-score is reported as 0.25.
`C=CCOC(=O)[C@H]1[C@@H]2C(=O)O[C@@H](c3ccccc3)[C@@H](c3ccccc3)N2[C@@H](c2ccc(OCCOC(=O)[C@@H]3C[C@@H]4C(=O)N[C@@H](CC(C)C)C(=O)N4[C@@H]3c3ccc(O)cc3)cc2)[C@]12C(=O)Nc1ccc(I)cc12` showed a composite z-score of 1.08.
Work on `COCCOC(=O)N1C(=O)[C@@]2(c3cc(C#CCC(C(=O)OC)C(=O)OC)ccc31)[C@H](C(=O)N1CCc3cc(OC)c(OC)cc3C1)[C@H]1C(=O)O[C@H](c3ccccc3)[C@H](c3ccccc3)N1[C@@H]2c1ccc(O)cc1` yielded a composite z-score of 1.36.
In the case of `O=C1c2ccccc2[C@@]2(Cc3ccccc3N(Cc3ccccc3)C2=O)[C@H](c2ccc(CO)cc2)N1Cc1ccccc1`, the composite z-score is reported as -1.
For `CN(C)CCCC[C@@H]1NC(=O)[C@@H]2C[C@H](C(=O)NCCCCCCNC(=O)CS)[C@H](c3cccc(OCCO)c3)N2C1=O`, the composite z-score was 0.541.
`CCCC[C@H]1OB(O)C[C@H]2C1=C(COC)C[C@H]1C(=O)C=CC(=O)[C@H]12` gave a composite z-score of 0.865.
Work on `C=C(/C(=C/C[C@@H](OC(C)=O)c1ccccc1OCCO)c1cc(C(=O)OC)ccc1OC)C(C)C` yielded a composite z-score of 0.425.
`C=C(CCCC)/C(=C/C[C@H](OC(C)=O)c1cccc(OCCO)c1)c1cc(C(=O)OC)ccc1OC` was tested, and the composite z-score was 0.0088.
Compound `CN(C)CCCC[C@@H]1NC(=O)[C@@H]2C[C@H](C(=O)NCc3ccc(F)cc3)[C@H](c3ccc(O)cc3)N2C1=O` has a composite z-score of 1.45.
Compound `C=CCNC(=O)[C@@H]1[C@H]2C(=O)O[C@H](c3ccccc3)[C@H](c3ccccc3)N2[C@H](c2ccccc2OCCO)[C@@]12C(=O)N(C(=O)OCCOC)c1ccc(C#CCCO)cc12` has a composite z-score of 0.881.
In the case of `C=CCC(OC(C)=O)[C@@H]1[C@@H](N(Cc2cc3ccccc3o2)C(=O)c2ccc(-c3ccccc3)cc2)c2cc(OCCCO)ccc2N1C(=O)c1ccc2ccccc2n1` (stereo not given in full), the composite z-score is reported as 0.313.
In the case of `COc1ccc(C#Cc2ccc3c(c2)[C@]2(C(=O)N3)[C@H](C(=O)Nc3nc4ccccc4s3)[C@H]3C(=O)O[C@H](c4ccccc4)[C@H](c4ccccc4)N3[C@@H]2c2ccc(OCCO)cc2)cc1`, the composite z-score is reported as 1.38.
Work on `C=CCC(OC(C)=O)[C@@H]1[C@@H](N(Cc2cc3ccccc3o2)C(=O)Cc2ccc(OC)cc2)c2cc(OCCCO)ccc2N1C(=O)Cc1ccc(OC)cc1` (stereo not given in full) yielded a composite z-score of 0.726.
`COCCOC(=O)N1C(=O)[C@@]2(c3cc(C#CC4(O)CCCCCC4)ccc31)[C@H](C(=O)NC[C@H](O)c1ccccc1)[C@H]1C(=O)O[C@H](c3ccccc3)[C@H](c3ccccc3)N1[C@@H]2c1ccc(O)cc1` was tested, and the composite z-score was 0.37.
With `Cc1c(NC(=O)/C(C#N)=C/c2ccc(Cl)cc2)c(=O)n(-c2ccccc2)n1C` the composite z-score was 0.114.
`CCCC=C(CCC)[C@@H](NS(=O)(=O)c1ccc(Cl)cc1)c1ccccc1` showed a composite z-score of -0.883.
In the case of `CN(C)CCCNC(=O)[C@@]1(Cc2ccccc2I)c2ccccc2C(=O)N(Cc2ccccc2)[C@H]1c1ccc(CO)cc1`, the composite z-score is reported as 1.28.
For `CCOC(=O)C[C@H]1[C@H](OC(=O)c2ccc(-c3ccccc3)cc2)[C@@H](NC(=O)c2ccc3ccccc3c2)c2cc(OCCCO)ccc2N1C(=O)c1ccccc1`, the composite z-score was 0.0533.
Compound `C=C(CCCC)C(=O)CC[C@H](OC(=O)c1cccnc1)c1ccc(CO)o1` has a composite z-score of 1.18.
With `COc1ccc(C#Cc2ccc3c(c2)[C@]2(C(=O)N3)[C@H](c3ccc(OCCO)cc3)N3[C@H](c4ccccc4)[C@H](c4ccccc4)OC(=O)[C@H]3[C@@H]2C(=O)O)cc1` the composite z-score was 1.15.
